Sampled rows, rich in hits. Any-hit rate of the full collection: about 3.4%.
GPR151 ag: human GPR151 activation. PathHunter beta-arrestin GPR151 cells, luminescence. activation, % at 11.2 µM. actives 1% (n = 650,000). AID 1508602; in the data active means activation above about 4.9%;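 further: 0% = median of compound wells and 100% = cells with positive control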
Target sequence (Q8TDV0 whole entry, looked up): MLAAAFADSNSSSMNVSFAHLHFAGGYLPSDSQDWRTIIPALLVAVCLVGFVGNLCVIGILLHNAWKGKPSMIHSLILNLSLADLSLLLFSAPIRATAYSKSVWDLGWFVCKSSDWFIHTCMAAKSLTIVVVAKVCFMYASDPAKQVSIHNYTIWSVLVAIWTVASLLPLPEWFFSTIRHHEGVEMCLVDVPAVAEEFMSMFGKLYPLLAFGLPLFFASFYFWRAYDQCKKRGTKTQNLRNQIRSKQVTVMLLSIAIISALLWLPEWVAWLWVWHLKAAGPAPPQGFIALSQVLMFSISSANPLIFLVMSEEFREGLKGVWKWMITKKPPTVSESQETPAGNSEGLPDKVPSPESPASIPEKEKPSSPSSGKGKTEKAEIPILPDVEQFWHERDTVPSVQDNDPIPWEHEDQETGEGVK
FBW7 act: activators of human E3 ligase FBW7. normalized activity (activation), % at 26.1 µM. actives 0.13% (n = 650,000). AlphaScreen FBW7–phospho-cyclin E peptide binding, activator screen; in the data active means normalized activity above about 1.9%;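 further: purified mutant Fbw7 with reduced substrate affinity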
TEAD-YAP inh: TEAD-YAP interaction inhibition; HEK-TIYL cells, TEAD-Gal4/YAP UAS-luciferase luminescence; inhibition, % at 9.12 µM; actives 1.4% (n = 640,000); AID 1259422; in the data active means inhibition above about 32%;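 further: 0% = median of test compound wells and 100% = reference inhibitor wells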
MITF inh: human MITF inhibition, primary screen | O75030 | AlphaScreen MITF homodimerization, bead proximity signal | inhibition, % at 2.6 µM | actives 0.91% (n = 650,000); in the data active means inhibition above about 50%;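 further: 0% = vehicle wells with protein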
Active calls of the source: *.

SMILES	GPR151 ag	FBW7 act	TEAD-YAP inh	MITF inh
CCN(C1CCCCC1)S(=O)(=O)c1ccc(C(=O)Nc2ccc(F)cc2)cc1	1	0	33*	-1
O=C(c1ccccc1)N1CCN(C(=O)c2cccc(F)c2)CC1	0	0	17	-5
N[C@H](C(=O)O)[C@H](O)c1ccc(O)c(O)c1	-2	0	1	54*
COc1ccc2nc(-c3ccc(N)cc3)[nH]c2c1	-7	0	54*	1
Clc1ccc(COc2ccccc2C2N(c3ccccc3)N=C(c3ccccc3)N2c2ccccc2)cc1 (stereo not given)	0	0	85*	20
CC(C)Sc1ccc(C(=O)Nc2nccs2)cc1	-6	0	55*	20
Cc1c(C(C)NC(=O)c2cc(COc3cccc4cnccc34)on2)cnn1C (stereo not given)	-1	0	43*	12
Cc1c(Cc2ccc3c(c2)OCO3)sc(NC(=O)CCc2ccccc2)c1C(N)=O	2	0	56*	-12
CC(=O)c1ccc(NC(=O)c2c(-c3c(Cl)cccc3Cl)noc2C)cc1	0	0	3	-12
COc1cccc(CNC(=O)Nc2ccc(-c3cn[nH]c3)cc2N(C)CCO)c1	-1	0	54*	40
COc1cc(C=O)ccc1OC(=O)c1cccc(I)c1	-1	-1	8	17
CC1CCN(C(=O)CN2C(=O)NC(Cc3ccccc3)(Cc3ccccc3)C2=O)CC1	-2	0	6	4
Cc1ccc(Nc2nc(Cl)nc(Nc3ccc(C)c(C)c3)n2)cc1	1	0	4	1
COc1ccc(CCNC(=O)c2csc(-c3cccs3)n2)cc1	0	1	-3	18
CC(C(=O)NC12CC3CC(CC(C3)C1)C2)N1CCN(c2ccccn2)CC1 (stereo not given)	1	0	4	1
CC(C)(C)C(=O)Nc1c2c(nn1-c1ccc(F)cc1)CS(=O)C2 (stereo not given)	1	0	5	-5
COc1ccc(-c2cc(NCc3cccc(C(F)(F)F)c3)nc(N)n2)cn1	4	0	46*	1
O=C(c1ccc(S(=O)(=O)c2ccccc2Cl)c([N+](=O)[O-])c1)N1CCN(Cc2ccccc2)CC1	2	0	33*	8
COc1cc(C2C=C(c3ccccc3)Nc3nc(C(F)(F)F)nn32)ccc1O (stereo not given)	-1	0	2	14
Cn1c(N)c(C(=O)COc2ccc(Br)cc2)c(=O)n(C)c1=O	0	0	-2	7
COc1cccc(/C=N/NC(=O)c2cccnc2)c1O	0	0	23	71*
O=C(N1CCOCC1)N1CCCC(c2ncncc2-c2ccncc2)C1 (stereo not given)	0	2.2*	11	16
c1cnn(CCCNc2nncc(-c3ccc4c(c3)OCO4)n2)c1	0	1	85*	-14
N#CCC(=O)N1CCN(CCc2ccccc2)CC1	0	0	0	-11
Cc1nc2ccccn2c(=O)c1C(=O)O	-1	0	3	18
SMILES	GPR151 ag	FBW7 act	TEAD-YAP inh	MITF inh
O=C(O)c1ccc2c(c1)C1C=CCC1C(c1ccccc1F)N2 (stereo not given)	0	0	4	56*
O=C1OCC2=C1C(c1ccc3c(c1)OCO3)Nc1ccc3ccccc3c12 (stereo not given)	2	0	54*	-8
CCN(CC)CCCNCC(=O)Nc1nc(C)cs1	-5	0	95*	15
COc1ccc(OC)c(C2C3=C(COC3=O)Nc3cc4c(cc32)OCO4)c1 (stereo not given)	-1	1	55*	-7
N#Cc1ccc(NC(=O)NC2CCCCC2)cc1	-2	1	-30	10
Cc1ncn(-c2ccc(Nc3nccc(-c4ccc(C#N)c(N5CCN(C)CC5)c4)n3)cc2)n1	-2	0	51*	-2
COc1ccccc1CCNC(=O)C1CC12CCN(Cc1cc3ccccc3o1)CC2 (stereo not given)	-2	0	-1	17
CC(CO)NC(=O)c1cc2ccccc2oc1=O (stereo not given)	0	0	-11	-6
Cc1ccc(-c2cnc(NC3CC3)nc2)cc1	-6	1	54*	11
NS(=O)(=O)c1ccc(NC(=O)CSCCOC(=O)/C=C/c2ccco2)cc1	0	0	-7	46
COc1ccccc1-n1c(SCC(=O)Nc2ccccc2F)nnc1-c1cccnc1	-1	0	58*	-5
CCOC(=O)c1[nH]c(C)c(C(=O)c2ccc(Cl)cc2)c1C	2	0	40*	13
COc1ccc(CCNc2nc(NC(C)(C)CO)nc(N3CCCC3)n2)cc1OC	-1	0	-2	15
CCC1=Nc2cc(C(=O)NCCOC)ccc2Sc2ccccc21	2	0	57*	5
CCOc1ccc2nc(NC(=O)CCCC(=O)O)sc2c1	-1	0	13	-12
CCOc1ccc(/C=C2/C(=O)NC(=O)N(Cc3ccc(F)cc3)C2=O)cc1	-1	-1	-4	-17
CC(=O)Nc1ccc(-n2nnnc2SCC(=O)OC2CCCCC2)cc1	1	0	-3	4
CCCNc1nc(Nc2ncccn2)nc2c1ncn2-c1ccsc1	2	0	19	-3
CCOC(=O)N1CCN(c2c(NCc3cccnc3)c(=O)c2=O)CC1	-1	0	3	-6
Cc1c(-c2ccc(-c3ccccc3)cc2)[n+](CC(=O)c2ccccc2)c2ccccn12	1	0	56*	7
COc1cc(NC(=O)c2ccc3nc(-c4ccc(N5CCN(C)CC5)cc4)sc3c2)cc(OC)c1OC	-2	0	62*	11
CC1(C)Oc2ccc(C(=O)N3CCCC3)cc2N(CC(=O)c2ccc(Cl)cc2)C1=O	3	0	-3	2
O=C(c1ccc(S(=O)(=O)c2ccc(Br)cc2)c([N+](=O)[O-])c1)N1CCN(c2ccc(F)cc2)CC1	1	0	11	-12
CC(=O)c1cccc(OCCCCOc2cccc(C(C)=O)c2)c1	-1	0	3	-12
CC(=O)N1CCc2ccc(NS(=O)(=O)c3ccc(C(C)(C)C)cc3)cc21	2	0	32*	7
CC(C)Cn1c(=O)c2ccccc2n(Cc2nc(-c3ccc(Cl)cc3)no2)c1=O	-1	0	-7	16
c1ccc(Nc2nc3nonc3nc2N2CCCCCC2)cc1	2	0	37*	-8
O=C(N/N=C\c1ccc(O)cc1O)c1ccc(=O)[nH]n1	1	-3	3	60*
O=C(Nc1cccc(NC(=O)c2ccccc2F)c1)c1ccccc1F	1	0	-8	13
COC(=O)c1cc2sccc2n1CC(=O)Cc1ccc(OC)cc1OC	-1	0	50*	14

From PubChem
